This passage reports growth results from PubChem BioAssay (NCI).

Experiment in all cases: NCI-60 one-dose screen, 48 h (100 = growth as untreated, 0 = no growth, -100 = all killed)
What all share (conditions): 10 µM unless noted

The subject of assay [1] is SR leukemia.
For assay [2], the system named is RPMI-8226 leukemia.
In assay [3] the test system is OVCAR-5 ovarian.
The subject of assay [4] is OVCAR-4 ovarian.
Assay [5] concerns SK-OV-3 ovarian.
The subject of assay [6] is IGROV1 ovarian.
The subject of assay [7] is OVCAR-3 ovarian.
Assay [8] has as its system HS 578T breast.
In assay [9] the test system is NCI/ADR-RES ovarian.
The subject of assay [10] is T-47D breast.
Assay [11] relates to BT-549 breast.
In assay [12] the test system is MDA-MB-435 melanoma.
Assay [13] deals with SW-620 colon.
Assay [14] concerns MCF7 breast.
The test system of assay [15] is HCT-116 colon.
In assay [16] the test system is HCC-2998 colon.
In assay [17] the test system is KM12 colon.

Compounds without any hit were thinned out: in the full panel of roughly 83,000, 20% have a hit.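 Cells were grown in 96-well plates and exposed to the test compound at a single concentration for 48 hours; results are reported as percent growth, with values below 10 considered active.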 Values without a mark were called inactive. Active and inactive are the calls of the source.

Consider `Cn1cc(-c2nc(N)nnc2-c2c[nH]c3ccc(Br)cc23)c2cc(F)ccc21`, for which the growth is 50% in assay [1]; 80.2% in assay [2]; 110% in assay [3]; 94.5% in [4]; 118% in [5]; 73% in [6]. The growth is 99.6% in assay [7]; 96.4% in [8]; 89.8% in [9]; 74.8% in [10]; 96.9% in [11]; 50.5% in [12]. Further, the growth in [13] is 95.1%; in assay [14], 47.4%; in assay [15], 100%; in assay [16], 122%; in assay [17], 74.7%.

In the case of `CCOC(=O)c1c(NC(=O)c2ccc(C(F)(F)F)cc2)sc2c(CN3CCN(C)CC3)c(O)ccc12`, the growth in assay [1] was -56.9% (active); in assay [2] it was -42% (active); in [3] it was -52.6% (active); in assay [4], -53.8% (active); in assay [5], -4.72% (active); in [6] it was -82.7% (active). Besides, the growth in assay [7] is -68.9% (active); in assay [8], -17.8% (active); in [9], -63.2% (active); in [10] it was -35% (active); in assay [12] it was -61.5% (active); in assay [13] it was -71.2% (active). The growth was -79.5% (active) in assay [14], -92.5% (active) in assay [15], -74.9% (active) in [16] and -21.2% (active) in assay [17].

Take `O=C1[C@@H]2Cc3c([nH]c4ccccc34)[C@H](c3ccc(Cl)cc3)N2C(=O)CN1C1CCN(Cc2ccccc2)CC1`: the growth in assay [1] was 4.81% (active); in assay [2], 21.8%; in assay [3], 85.5%; in assay [4], 54.4%; in assay [5] it was 89.6%; in [6], 43.3%. Moreover, the growth in [8] is 65.5%; in assay [9], 52.6%; in assay [10], 74.5%; in [11] it was 72.1%; in [13], 61.3%; in assay [14], 16.2%. The figures for the growth in [15], in assay [16] and in [17] were 25.5%, 51.4% and 57.6%, respectively.

As to `O=C(CCCCCCNC(=O)C(O)(O)C(F)(F)F)Nc1ncc(-c2ccccc2)s1`, the growth was 10.9% in [1]; 14.6% in [2]; -0.912% (active) in assay [3]; 18.9% in assay [4]; -23.8% (active) in [5]; -23.5% (active) in assay [6]. Also, the growth in assay [7] was -43% (active); in assay [8], 0.452% (active); in [9], 2.08% (active); in assay [10], 8.47% (active); in assay [11], -9.98% (active); in assay [12], 0.873% (active). Besides, the growth in assay [13] was 0.575% (active); in assay [14] it was 11.7%; in assay [15] it was 2.27% (active); in assay [16], -46.1% (active); in [17], -28.7% (active).

As for `CCOC(=O)c1c(NC(=O)c2ccc(C(F)(F)F)cc2)sc2c3c(ccc12)OCN(C)C3`, the growth is -29.8% (active) in [1]; -36.9% (active) in assay [2]; 54.2% in [3]; 82.4% in assay [4]; 93.5% in [5]; 41.9% in assay [6]. The growth in [7] is 2.17% (active); in [8], 78.7%; in assay [9] it was 51.9%; in assay [10], 4.14% (active); in assay [12], -16.8% (active); in assay [13] it was -52.4% (active). Besides, the growth was -61.7% (active) in [14], -75.8% (active) in [15], -13.8% (active) in [16] and 12.1% in assay [17].

With `Nc1nc(=O)n([C@H]2C[C@H](O)[C@@H](CO)O2)cc1C=O`, the growth in assay [1] was 107%; in assay [2] it was 110%; in assay [3] it was 94.2%; in assay [4] it was 78.1%; in assay [5], 116%; in assay [6], 106%. The growth was 116% in assay [7]; 129% in [8]; 9.49% (active) in assay [9]; 113% in assay [10]; 116% in assay [11]; 110% in [12]. In addition, the growth in [13] is 107%; in assay [14], 96.1%; in [15] it was 91.3%; in [16], 87.7%; in assay [17], 103%.

With `COc1cc(/C=N\NC(=O)c2ccc3nc(-c4ccc(Br)cc4)[nH]c3c2)cc(OC)c1OC`, the growth in assay [1] was 37.9%; in assay [2] it was 10.7%; in assay [3], 119%; in [4] it was 74.1%; in assay [5], 68.3%; in assay [6], 57.9%. Moreover, the growth is 38% in [8]; 95.9% in [9]; 9.41% (active) in assay [10]; 38% in assay [11]; 52.5% in assay [12]; 79.1% in [13]. For the same compound, the growth in assay [14] is 6.5% (active); in assay [15], 18%; in [16], 73.1%; in assay [17] it was 47.1%.

Consider `Cc1ccc2c(n1)C(=O)C(Cl)=C(Nc1ccc(C#N)cc1)C2=O`, for which the growth was 15.3% in assay [1]; 55.1% in assay [2]; 106% in assay [3]; -98.5% (active) in [4]; 106% in assay [5]; 68.4% in [6]. Further, the growth is 4.24% (active) in assay [7]; 97.7% in [8]; 98% in [9]; 7.98% (active) in assay [10]; 120% in assay [11]; 99.5% in assay [12]. Moreover, the growth in assay [13] was -23.1% (active); in [14], 18.7%; in assay [15], 67.9%; in [16], 108%; in [17] it was 102%.

Take `O=C1C(N2CCN(c3ccccc3)CC2)=C(Cl)C(=O)c2ncccc21`: the growth in assay [1] is 3.69% (active); in [2], 35.5%; in assay [3], 107%; in assay [4], 66%; in assay [5], 91.5%; in [6], 70%. Also, the growth in assay [8] is 79.8%; in assay [9], 77%; in [10], -54.2% (active); in assay [11], 97.3%; in [12], -67% (active); in [13], -35% (active). For the same compound, the growth in assay [14] was -44.7% (active); in [15] it was -56.1% (active); in assay [16] it was 97.8%; in assay [17], 92.3%.

Take `CCN(CC)CCOc1ccc(C(=C(C)c2ccc(OC)cc2)c2ccc(OCCN(CC)CC)cc2)cc1`: the growth in [1] was -37.3% (active); in assay [2], -43.7% (active); in [3], 18.8%; in assay [4] it was -24.4% (active); in assay [5], 96.4%; in assay [6] it was 0.0725% (active). The growth in assay [7] was -4.04% (active); in assay [8], -21.8% (active); in [9] it was 25.3%; in [10], -45.7% (active); in assay [11], 47.9%; in assay [12], -71.5% (active). The growth is -35.7% (active) in [13]; -64.5% (active) in assay [14]; 0.525% (active) in assay [15]; 3.44% (active) in assay [16]; 14.7% in assay [17].

Take `O=C(/C=C/c1cc(Cl)ccc1Cl)Nc1ncc(Cc2ccc(Cl)cc2)s1`: the growth is 14% in assay [1]; 16.2% in assay [2]; 23.9% in assay [3]; 30.4% in assay [4]; 35.6% in assay [5]; 5.94% (active) in assay [6]. Further, the growth in assay [8] was 6.99% (active); in [9] it was -5.33% (active); in assay [10] it was 63.8%; in [11], -46.5% (active); in assay [12], -37% (active); in assay [13] it was 20.8%. Moreover, the growth in assay [14] is 16.2%; in assay [15], 2.67% (active); in [16], 13.3%; in assay [17], 13.1%.

Turning to `CCCc1cc2cc(-n3nc(CC)c4c3CC(C)(C)CC4=O)cc(NC3CCC(O)CC3)c2c(=O)[nH]1` (configuration not stated), the growth in assay [1] was 0.947% (active); in assay [2], 12.4%; in [3], 35.2%; in assay [4] it was 64.9%; in assay [5] it was 27.2%; in assay [6], 25.4%. The growth was 46.7% in assay [7]; 16.1% in assay [8]; 39.9% in assay [9]; 29.6% in assay [10]; 38.7% in [11]; 0.0389% (active) in assay [12]. Moreover, the growth in assay [13] is 12.3%; in assay [14] it was 17.7%; in assay [15], 6.5% (active); in [16], 8.95% (active); in assay [17], 15.4%.

Turning to `CCOC(=O)c1ccc(NC2=CC(=O)C(C)=C(C)C2=O)cc1`, the growth in assay [1] is 50.3%; in assay [2] it was 66.1%; in assay [3], 104%; in assay [4], -63% (active); in assay [5], 92%; in assay [6], 79.2%. Besides, the growth is 0.628% (active) in assay [7]; 94.1% in [8]; 43.2% in assay [10]; 91.1% in assay [11]; 44.2% in [12]; 101% in assay [13]. The growth was 62.7% in assay [14], 56.5% in [15], 101% in assay [16] and 46.1% in assay [17].

For `N#C/C(=N\Nc1ccc(F)cc1)C(=O)Nc1cc(-c2ccccc2)nn1-c1ccccc1`, the growth in [1] is 24.1%; in [2], 11.9%; in assay [3], 19.8%; in assay [4], 1.96% (active); in assay [5] it was -14.8% (active); in [6], 24.7%. Besides, the growth is 11.2% in assay [7]; 25.9% in assay [8]; 3.07% (active) in assay [9]; 7.63% (active) in assay [11]; 6.98% (active) in assay [12]; 17.5% in assay [13]. The growth in assay [14] is 0.117% (active); in assay [15] it was 7.78% (active); in [16], 19.5%; in [17], 9.32% (active).

Take `CC(=O)c1c([Si](C)(C)C)c2cc(C#N)ccn2c1C(=O)c1ccc(Br)cc1`: the growth in assay [1] is 87.9%; in [2], 92.1%; in [3], 79%; in assay [4], 76.2%; in [5], 98.3%; in assay [6] it was 68.7%. In addition, the growth is 79.3% in [8]; 88.6% in assay [9]; 73.8% in [10]; 97.5% in assay [11]; 92.5% in [12]; 87.2% in [13]. For the same compound, the growth in assay [14] was 82.5%; in [15], 56%; in [16] it was 89.9%; in assay [17] it was 88.3%.

As for `N#Cc1nc(-c2ccccc2)oc1N1CCC(C2(C(F)(F)F)N=N2)CC1`, the growth is 85.1% in [1]; 97.2% in assay [2]; 109% in assay [3]; 96.4% in assay [4]; 96.2% in assay [5]; 108% in assay [6]. Besides, the growth in assay [8] was 96.7%; in assay [10], 95.6%; in assay [11], 136%; in assay [12], 101%; in [13], 98.8%; in assay [14], 89.1%. Moreover, the growth in assay [15] is 104%; in assay [16] it was 107%; in assay [17] it was 96.2%.

In the case of `C#CCn1cc(/C=N/Nc2nc(-c3ccc(Br)cc3)cs2)c2ccccc21`, the growth in assay [1] was 119%; in assay [2], 110%; in assay [3] it was 97.4%; in [4], 107%; in [5], 91.1%; in [6], 74.9%. Besides, the growth was 108% in [7]; 101% in assay [8]; 101% in [9]; 76.4% in [10]; 111% in assay [11]; 106% in assay [12]. Moreover, the growth in [13] is 98.7%; in assay [14], 64.1%; in assay [15] it was 85.4%; in [16] it was 116%; in assay [17] it was 104%.
